Test results reported in the supplement of paper PMC6555819.

tested on: VDR:RXRa (NR concentration 270 nM, RXRa partner concentration 90 nM); assay: PBM binding z-score (relative to random genomic background probes); higher = stronger binding; sequences stand for … in GC…GCGATTGACAGCGTAGAATGAAGG
Protocol: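 Protein-binding microarray (Agilent 4x180K custom design, double-stranded 60-nt probes: 5' GC cap, 34-nt variable region, 24-nt constant primer region; full probe sequence given). Purified or IVT nuclear receptor:RXRα heterodimers (3:1 NR:RXRα, mostly 270:90 nM) or homodimers were incubated for 1 h in PBS with 2% milk and no ligand, then detected with Alexa488 antibodies. Fluorescence from o1-orientation probes (~5 replicates averaged) was converted to z-scores against 500 random hg19 background probes. Variable regions are seed direct-repeat (DR0–DR5) sites, all their single-nucleotide variants and half-site ablations.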

Sequence	PBM binding z-score
CATACAGGGTCAGCTAGGCCAGAGCAGGGACGGC	3.75
TCTATTAGTTGAAGCGCAACCGACGAGTCCGTTT	0.736
TCTCGGAGGACACGAGGGTCAGAGCTTTCCAGAG	1.7
TCTCGTAGATCAATAGAGGTTAAGAAAGTGCGCT	1.68
CCTAATGGGCCAAGGTCATTGATCAGTCAAAGCA	3.37
GCTAGCAGGACATTTGGGTCACTCAATGACGGGC	0.429
ATATGTAGGATAAGGGTCATTCAGGTTGGTTCGC	5.49
TTTCGGAGGACACGAAGGTCAGAGCTTTCCAGAG	2.47
GCTCGGAGGACAAGGTCCGAGCTTTGTCCGTAGA	-0.684
GCATATAGGTAACACAAGGTGAAAGTCCGATTGT	0.418
AGTCAAAGTTAACTAGGTAACGTAAGATTCAGCT	-0.0453
CCTATTAGTTGACCATAAGGGCAACTGAAGCTCG	1.08
ACAGACAGGTGAGTGAAGGTAGCTCAGCTGGACG	-0.56
AATACAGGGTCACTAGGCCAGTGTAGGTACGAAT	4.26
ATATGTTGGTTAAGGGTCATTCAGGTTGGTTCGC	5.55
CGAACTAGGTCATCCTGGACAGTGAATACATTGA	2.56
CTCGAAAGCTCGGTTGAGGTGAGTATACGGATAA	-0.326
ACTAGCAGGCCAAGGGTCACTCACGATTAGTCCG	2.69
CGTCCAAGGTCAGAGAGGTCAGTGAATGCCGAGT	7.26
CGAACGAGGGCATGAGTTGATAGTAAATGCCGAT	1.17

Sequence	PBM binding z-score
AGGACGAGGGCACGCTGAGTTGATAGCAGAGTAG	2.09
GCTTGTATATCAAGGTTAAGAAAGACTAAGCTAA	0.325
AGAATGAGGTTAAGATAAGGGAAACAGAATACAT	1.62
ACTAGCAGGCGAAGTTTGGGTCACTCAAACAAAG	0.191
CTCGAAAGGTCGGTTCAGGTGAGTATACGGATAA	2.71
CGTCCAAGGTCAATGCTAGGTCAGTGACAGCATT	4.87
AGTCATAGTTCAGGACGAGGTAACGTAAAGCACG	0.92
GATACCGGGTCAAGGCCAGAGTACGCGTATTGAT	3.11
GCGACTGGGGCAAAGCAGGTTAGCATAAGGTTGG	-0.429
CGAAAGAGGGCATGAGTTGATAGCAAATGCCGAT	1.22
CCGAGTAGGTTATGGGGCTTTCAGGCAACGGTGA	-0.375
ATCTGTAGGTAAAGATAGTTCAGTGAATGCAAAT	0.945
CAAACTAGGTCACAGAGGTCAAGGTCCGTGCGTA	7.73
AGAATGAGGTTAAGCTCAGGGAAACAGAATACAT	1.26
CCGACTGGCGCAAGGTTACCATAACGCACAGCCA	0.151
CAAACTACGTCACGAAAGGTCAAAGTCGAATGAC	4.91
CCTACTGGGCCAAACGTCATTGATTCCAATGCTC	-0.204
CCGACTGGGGCAGAGGTTACCATACTCAGTACGA	0.52
TCTATTGGTTGAAGGGCAACCGACGAGTCCGTTT	0.889
TCTATTAGTTGAAAGGCAACCGACGAGTCCGTTT	0.899
